# An excerpt weighted towards active compounds, which were near 14% of everything screened.
# Cycloheximide cs = affects cycloheximide protein synthesis inhibition readout, counter-screen | cell reporter, cycloheximide protein synthesis inhibition counterscreen | max response, % | 300,000 compounds, 12% hits | AID 2314; in the data active = max response mostly above about 13%, no sharp cut-off; inactive = mostly below about 14%; also: read at 38.3 µM for the half of the compounds with a filed dose; 0% is about no effect
# NS1 function inh = blocks influenza NS1 protein function | Potency, µM (highest dose often 46.1 µM), for inactives: at the highest dose activity, positive = more growth | 270,000 compounds, 0.4% hits | AID 2326; calls by dose curve; also: potency is read from the fitted curve at half-maximal effect; actives are rising curves; nearly all actives have a fitted effect of over 50% in size
#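 OD600 was taken as the measure of yeast growth restored by compound in an NS1-expressing S. cerevisiae strain. Cells had been washed out of glucose medium and diluted 1:100 into galactose -URA medium, pH 6.0.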
# LmPK inhibitor = inhibitors of Leishmania mexicana pyruvate kinase | Potency, µM (doses to about 57.5 µM), inactives show at the top dose activity change, negative = inhibition, actives largely listed as inhibitors | purified LmPK, Kinase-Glo ATP luminescence, 1 h | 290,000 compounds, 0.37% hits | AID 1721 | Q27686; also: potency is read from the fitted curve at half-maximal effect; % is scaled to controls: 0 for no effect and ±100 for the full control effect
#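 ATP generated from ADP (0.1 mM) and PEP (0.5 mM) by 0.1 nM LmPK over 1 h at room temperature (pH 7.2 imidazole buffer) was detected by coupled luciferase luminescence. Values were normalized to uninhibited and no-enzyme wells.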
# Shiga inhibitor = inhibitors of Shiga toxin in Vero cells | Vero cells, Shiga toxin protein synthesis inhibition reporter | 290,000 compounds, 9.2% hits | inhibition, % at 38.7 µM | AID 2315; in the data active = inhibition mostly above about 28%, no sharp cut-off; inactive = mostly below about 43%; also: 0% is about no effect
# Giardia FBPA inh = inhibitors of Giardia lamblia fructose-1,6-bisphosphate aldolase; purified Giardia FBPA; Potency, µM (top dose mostly 59.6 µM), for the others: at the top dose activity, negative = inhibition, hits mostly inhibitors; 290,000 compounds, 0.71% hits; also: potency is read from the fitted curve at half-maximal effect; % is scaled to controls: 0 for no effect and ±100 for the full control effect; nearly all actives have a fitted effect of over 55% in size
# Target sequence (A8B2U2 whole entry, looked up): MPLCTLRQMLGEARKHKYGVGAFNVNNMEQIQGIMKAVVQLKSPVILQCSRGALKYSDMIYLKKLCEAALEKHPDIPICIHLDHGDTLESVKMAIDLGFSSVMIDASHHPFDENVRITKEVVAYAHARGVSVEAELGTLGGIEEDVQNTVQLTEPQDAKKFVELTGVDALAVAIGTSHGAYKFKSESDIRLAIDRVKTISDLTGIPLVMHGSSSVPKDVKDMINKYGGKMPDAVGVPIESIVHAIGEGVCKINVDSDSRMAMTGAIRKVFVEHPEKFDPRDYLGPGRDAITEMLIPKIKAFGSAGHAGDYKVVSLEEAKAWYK
#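 40 nM FBPA preincubated 10 min at RT with compound (up to 57.5 uM final), then substrate plus GAPDH/TPI/NAD/arsenate coupling and diaphorase/resazurin added. Fluorescence read after 20 min at RT, 525/598 nm.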
# * = called active by the depositor; ? = inconclusive; / = no result given; [ ] = another dose, or the depositor's remark. Unless noted, calls follow the shape of the dose curve; as a rule, active = well fitted curve in the direction sought with a large enough effect; inconclusive = small, poorly fitted or top-dose-only effect, or another doubt; inactive = no such curve, though single readings can be large; an effect the other way counts as inactive or inconclusive.
SMILES,Cycloheximide cs,NS1 function inh,LmPK inhibitor,Shiga inhibitor,Giardia FBPA inh
COCCCN1C2=C(C(=O)CC(C)(C)C2)C(c2ccc(O)c(OC)c2)C2=C1CC(C)(C)CC2=O,9,17%,-22%,-5,0%
CSc1cccc(NC(=S)N2CCC(c3ccccc3)C2)c1 (centres undefined),20*,-5%,2%,50*,2%
Cc1ccc(NC(=O)N2CCc3ccccc32)cc1,21*,-6%,25µM*,20,-19%
O=C(N/N=C/C1=C(N2CCOCC2)C(=C\c2ccccc2)/CC1)Nc1ccccc1,-2,5%,-3%,-4,5%
CCCCNc1nc2ccccc2[nH]1,22*,2%,-2%,34,1%
COc1ccccc1P(=O)(Cc1ccccc1[N+](=O)[O-])c1ccccc1 (centres undefined),-3,8%,-7%,-5,3%
CCOc1ccc(CCNC(=O)C2CC(C)=CCC2C(=O)O)cc1OCC (centres undefined),-2,3%,1%,-5,-2%
C=CC[C@@H]1/C=C(\C)C[C@H](C)C[C@H](OC)[C@H]2O[C@@](O)(C(=O)C(=O)N3CCCC[C@H]3C(=O)O[C@H](/C(C)=C/[C@@H]3CC[C@@H](O)[C@H](OC)C3)[C@H](C)[C@@H](O)CC1=O)[C@H](C)C[C@@H]2OC,-3,/,/,-6,-18%
O=C1N=C(N2CCCCC2)S/C1=C/C1=Cc2ccccc2OC1,37*,11%,-2%,76*,-4%
COc1cc(/C=C(/C#N)c2ccccc2)ccc1Oc1ccc([N+](=O)[O-])cn1,11,22%,10%,5,1%
COC(=O)c1ccc(N2CCN(C)CC2)c(NC(=O)c2ccc(Br)o2)c1,-2,-2%,3%,15,/
CCOC(=O)COc1ccccc1C1Nc2ccccc2C(=O)N1c1cccc(Cl)c1 (centres undefined),36*,-27%,-2%,66*,1%
COC(=O)[C@@]1(Cc2ccc(F)cc2)[C@H]2c3cc(C(=O)N(C)C)n(CCCNc4ccc(C(F)(F)F)cc4Cl)c3C[C@H]2CN1C(=O)c1ccccc1,/,/,/,/,-11%
CCN(CC)CCCNC(=O)c1oc2ccc(S(=O)(=O)N3CC(C)CC(C)C3)cc2c1C (centres undefined),-7,-11%,-2%,15,-2%
O=C(/C=C/c1ccc2c(c1)OCO2)c1ccco1,17*,10%,?,29*,-2%
CC(=O)c1ccc(Sc2ccc(C(C)=O)cc2)cc1,37*,9%,0%,40*,2%
c1cncc(-c2nc3ccccc3s2)c1,39*,0%,-28%,112*,0%
Cc1nc2ccc(NC(=O)N3CCCCC3)cc2s1,28*,-11%[9.22 µM],10%,41*,-7%
O=C(Nc1ccc2c(c1)OCO2)C1Cc2ccccc2CN1S(=O)(=O)c1cccs1 (centres undefined),18*,-5%,2%,26,5%
O=[N+]([O-])c1ccccc1NCCNc1ncc(C(F)(F)F)cc1Cl,29*,2%,4%,121*,0%
O=C(c1cccc2ccccc12)C1CCCN(C(=O)CCc2cnccn2)C1 (centres undefined),15*,-5%,-1%,14,0%
COc1ccc(OC2CCN(C(=O)Nc3ccc(C)cc3)CC2)cc1,19,-6%,0%,72,0%
COc1ccccc1C(=O)Nc1nc2cc3c(cc2s1)OCO3,55*,-1%,-1%,90*,-5%
Cc1cc(NC(=O)Cc2ccccc2C)no1,-3,-6%,4%,-1,8%
CCN(C(=O)COC(=O)CSc1ccc(C(N)=O)cc1[N+](=O)[O-])C1CCCCC1,-3,0%,-7%,-3,4%
SMILES,Cycloheximide cs,NS1 function inh,LmPK inhibitor,Shiga inhibitor,Giardia FBPA inh
CN1CCN(c2cc(N3CCN(C(=O)c4ccco4)CC3)c3c4c(onc24)-c2ccccc2C3=O)CC1,1,0%,-8%,-19,-27%
CCN(CC)c1ccc(C(=O)NNC(=O)CCl)cc1,31*,/,-13%,51,?
COc1ccc(COC(=O)N/N=C2/C[C@@H](O)[C@@H](O)[C@@H]3[C@H]4C(=O)N(c5ccc(F)cc5F)C(=O)[C@@H]4CC[C@@H]23)cc1,/,/,/,/,0%[12.9 µM]
COc1cccc(NC(=O)CC2SC(=Nc3ccccc3)NC2=O)c1 (centres undefined),-3,-3%,0%,-17,16%
Cc1sc(NC(=O)c2ccc(=O)n(C)n2)nc1-c1ccccc1,32*,/,-2%,42,-5%
COC(=O)N[C@H](C[N+](=O)[O-])c1cccc(C)c1,/,/,/,/,0%
O=C(Nc1ccc(NC(=O)C2CC2)cn1)c1ccccc1,26*,-6%,?,43*,-4%
Cc1cc(NC(=O)CCSc2ccccc2)no1,24*,4%,2%,36*,2%
CSC1=NSC2=NC(=O)/C(=C/c3coc4ccccc4c3=O)C(=N)N12,17,-12%,0%,47*,-8%
Cc1cccc(C)c1NC(=O)/C(C#N)=C/c1cccs1,-1,-23%,-1%,-2,6%
Cn1nnnc1SCC(=O)Nc1ccc2c(c1)OCCO2,33*,3%,-16%,81*,0%
COc1ccccc1CNC(=O)c1nn(C)c2c1CS(=O)(=O)c1ccccc1-2,7,1%,7%,-4,-6%
CC(=O)Nc1ccc(C(=O)OCCc2ccccc2)cc1,42*,-166%,-2%,64*,5%
C[C@]12CCC(=O)C=C1CCC1C3CC[C@](O)(C(=O)CO)[C@@]3(C)CC3OC312 (some centres undefined),/,/,/,/,2%
Cc1ccc(C2(COC(=O)C(C)C)CO2)c(OC(=O)C(C)C)c1 (centres undefined),10*,6%,1%,13,-1%
CCCCNC(=O)[C@H]1N2C(=O)c3c(ccc(OC)c3OC)C2SC1(C)C (some centres undefined),-3,1%,-4%,18,-27%
CCn1c(=O)c(CCC(=O)N2CCN(c3ccccn3)CC2)c(C)c2c(C)nn(-c3cccc(C)c3)c21,0,-2%,1%,-3,/
COC(=O)CN1C(=O)S/C(=C/c2cc(C)n(C)c2C)C1=O,28*,4%,1%,35*,-7%
O=C1CCCC(=O)N1c1ccc(Oc2ccc(Cl)cc2)cc1,22*,2%,1%,41*,-10%
COCCn1c(=O)c(-c2ccccc2)nc2cnc(Oc3ccc(OC)cc3)nc21,/,/,/,/,-10%
CC(C)(C)C(=O)CSc1ncnc2c1cnn2-c1ccccc1,43*,-3%,5%,62*,7%
CCOc1ccccc1NC1=C(Cl)C(=O)N(c2ccc(OC)cc2)C1=O,0,-5%,1%,13,1%
COc1cc(C(=O)NC(C)Cc2ccccn2)ccc1OC1CCN(C(C)=O)CC1 (centres undefined),7,3%,-5%,-3,16%
Cc1cccc(NC(=O)c2cc(NC(=O)C3CCCCC3C(=O)O)ccc2Cl)n1 (centres undefined),0,-1%,0%,-4,14%
Nc1nc(NCCCN2CCOCC2)nc(Nc2cccc(Cl)c2)c1[N+](=O)[O-],-3,1%,5%,21,0%
CSc1ncccc1C(=O)OCC(=O)c1cc(C)n(CC2CCCO2)c1C (centres undefined),39*,-6%,?,56*,-8%
CC(C)NS(=O)(=O)c1ccc(OCC(=O)Nc2ccc3c(c2)OCO3)c(Cl)c1,-3,-15%,1%,-2,-6%
COC(=O)c1cccc(Cn2c(Cl)c(/C=N/NC(=O)c3ccco3)sc2=O)c1,18*,11%,-3%,3,/
O=C(O)CCCNc1cc(N2CCC3(CC2)OCCO3)c2noc3c2c1C(=O)c1ccccc1-3,24*,?,?,54*,?

# Source: PubChem (National Center for Advancing Translational Sciences (NCATS))
